# DT40 TDP1 CPT – growth inhibition of DT40 Tdp1-/-;hTDP1 cells with camptothecin (screen for TDP1 inhibitors); AID 686979; 420,000 compounds, 12% hits; Potency, µM (top dose mostly 46.2 µM), most hits filed as inhibitors; chicken DT40 Tdp1-/-;hTDP1 cells + 20 nM CPT, ATP luminescence, 48 h; note: nearly all actives have a fitted effect of over 55% in size
#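 Chicken DT40 Tdp1-/- cells complemented with human TDP1, 400 cells/well, exposed to compounds plus 20 nM camptothecin for at least 48 h at 37 C; viability read as ATP content by CellTiter-Glo luminescence.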
# HT1080 IDH1KD tx – kills HT-1080 cells with IDH1 knockdown; Potency, µM (top dose mostly 46.1 µM), hits mostly cytotoxic; 360,000 compounds, 2% hits; HT-1080 IDH1 knockdown viability, ATP luminescence, 48 h
#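 Cytotoxicity counter-line: IDH1KD HT-1080, 48 h, CellTiter-Glo. Curves classed by r2, magnitude and activity.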
# DT40 TDP1 no CPT – qHTS for Inhibitors of human tyrosyl-DNA phosphodiesterase 1 (TDP1): qHTS in cells in absence of CPT; 420,000 compounds, 15% hits; AID 686978, 2013; DT40 Tdp1-/- hTDP1 cells, no CPT, ATP luminescence, 48 h; Potency, µM (titrated, usually from 46.2 µM), actives largely listed as inhibitors; note: nearly all actives have a fitted effect of over 55% in size
#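 Readout: luminescence from CellTiter-Glo after 30 min in the dark at RT. Cells: DT40 Tdp1-/- with stable hTDP1, 400/well. Exposure: compounds alone, ≥48 hr, 37 °C.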
# IL-1B inflam inh – inhibitors of inflammasome signaling (IL-1 beta secretion) | THP-1 LPS/ATP IL-1B secretion, AlphaLISA, 16 h; stronger effect = lower value | activity change, % at 57.5 µM | 360,000 compounds, 4.7% hits; in the data active = activity change below about -50%; inconclusive = mostly about -30% to -49%
#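 Secreted IL-1B measured by AlphaLISA bead assay after 16 h compound exposure of THP-1 cells; compounds (final up to 57.5 uM) added 1 h before LPS (250 ng/mL) and ATP (1.25 mM) stimulation; lower signal means less secretion.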
# HT1080NT lethal – kills 2HG-producing HT-1080-NT fibrosarcoma cells | HT-1080-NT fibrosarcoma viability, CellTiter-Glo ATP luminescence, 48 h | Potency, µM (top dose mostly 46.1 µM), actives largely listed as cytotoxic | 360,000 compounds, 1.6% hits;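 note: NT is the 2HG producing partner of a matched IDH1 knockdown line; nearly all actives have a fitted effect of over 55% in size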
#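 Luminescent CellTiter-Glo readout after 48 hours of compound exposure at 37 degrees C defined viability of HT-1080-NT cells. Activity was normalized to DMSO wells and cell-free media wells; concentration-response curves were fitted and assigned curve classes.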
# Numbers stand for hits; i = inactive; ? = inconclusive; nt = no result given; [ ] = dose if it differs, or a comment. The list is not random: actives were taken first. Their share in the collection is about 19%. Unless noted, calls come from the whole dose curve; as a rule, active = well fitted curve in the direction sought with a large enough effect; inconclusive = small, poorly fitted or top-dose-only effect, or another doubt; inactive = no such curve, though single readings can be large; an effect the other way counts as inactive or inconclusive.
SMILES,DT40 TDP1 CPT,HT1080 IDH1KD tx,DT40 TDP1 no CPT,IL-1B inflam inh,HT1080NT lethal
Cc1cc(C(=O)CSc2nc3ccccc3c(=O)n2C)c(C)n1Cc1ccc2c(c1)OCO2,5.8µM,5.8µM,6.51µM,i,i
CCOC(=O)c1c(NC(C)=O)sc2c1CCCNC2=O,i,i[9.24 µM],i,i,i
O=[N+]([O-])c1cccnc1N1CCN(Cc2ccc3c(c2)OCO3)CC1,?,i,i,i,i
CC(C)OCC(O)CCc1n[nH]c(=S)n1-c1ccccc1 (stereo not drawn),i,i,i,i,i
Cc1ccc2c(c1)CN(CCC(=O)NCc1cc(C)n(C)n1)CC(C)O2 (stereo not drawn),i[9.04 µM],nt,i,nt,nt
O=c1[nH]cnc2scc(-c3ccc(-c4ccccc4)cc3)c12,i,i,?,-68.2,i
C=CCN1C(c2ccc(Br)cc2)=CS/C1=C(\C#N)c1nnc(N2CCOCC2)n1-c1ccccc1,?,i,i,-73,i
Cc1cc(-n2c(C)cc(C(=O)CSc3nnnn3-c3ccc(Cl)cc3)c2C)no1,?,i,7.3µM,i,i
Cc1ccc(NC(=O)CSCC(=O)NCc2cccc(C(F)(F)F)c2)cc1,?,i,i,i,i
Cc1ccc(C(=O)N/C(=C/c2cn(-c3ccccc3)nc2-c2ccccc2)C(=O)O)cc1,i,i,i,i,i
Cc1cccc(C)c1N1CCN(CCn2c(=S)[nH]c3ccccc3c2=O)CC1,?,i,i,i,i
O=C(Cn1ncc2c3ccccc3n(Cc3ccccc3F)c2c1=O)NC1CC1,i,?,i,i,i
CC(C)c1ccc(NC(=O)c2cnc3sc(N4CCOCC4)nn3c2=O)cc1,i,nt,i,nt,nt
CCOc1ccccc1CNC(=O)c1sc2ncccc2c1-n1cccc1,15µM,nt,16µM,nt,nt
NC(=O)C1CCN(C(=O)CCSCc2ccc(Cl)c(Cl)c2)CC1,i,i,i,i,i
NNC(=S)Nc1ccc(S(=O)(=O)N2CCOCC2)cc1,i,i,i,i,i
CSc1nsc(N/N=C/c2ccccc2)c1C#N,i,i,?,i,i
COCCNC(=S)NNC(=O)c1cccs1,i,i,i,i,i
O=C(C1CC1)N1CCc2cc(Br)cc(S(=O)(=O)NCCCN3CCCC3)c21,i,i,i,i,i
CN(C(=O)COC(=O)CN1C(=O)C2CC=CCC2C1=O)c1ccccc1 (stereo not drawn),i,i,i,i,i
COc1ccc(CCNC(=O)c2ccc3c(c2)CCN3S(=O)(=O)c2ccccc2)cc1,3.7µM,nt,21µM,nt,nt
CCc1ccc(OCC(=O)NC(NC(=S)Nc2ccc(C)cc2C)C(Cl)(Cl)Cl)cc1 (stereo not drawn),?,?,23.1µM,i,?
COc1ccc(-c2oc3ccc(-c4ccc5c(c4)OCO5)cc3c2C#CC2(O)CCCCC2)cc1,?,?,?,i,?
Cn1cccc1C(=O)N1CCC2(CCCN(c3ncccn3)C2)CC1,?,nt,0.651µM,nt,nt
COc1ccc(CCN2CCC(Nc3nc4ccccc4n3Cc3ccc(F)cc3)CC2)cc1,14.6µM,8.2µM,7.31µM,-67.1,14.6µM
SMILES,DT40 TDP1 CPT,HT1080 IDH1KD tx,DT40 TDP1 no CPT,IL-1B inflam inh,HT1080NT lethal
O=C(CCN1C(=O)C2CCCCC2C1=O)Nc1nc(-c2ccccc2)cs1 (stereo not drawn),?,i,?,i,i
CCCN(Cc1nnc(-c2ccccc2Cl)o1)C(=O)c1cccc(S(=O)(=O)N2CCOCC2)c1,?,i,i,i,i
Cc1ccc(NCC(=O)N/N=C/c2cccc(Oc3ccccc3)c2)cc1,?,i,?,-77,i
CCOC(=O)c1cccc(NC(=O)C2CCCN(c3nnc(C)c4c(C)n(-c5ccccc5)nc34)C2)c1 (stereo not drawn),13µM,nt,9.2µM,nt,nt
CN(C)c1ccc(CNC(=O)C2CCC(CNc3c(N4CCCCC4)c(=O)c3=O)CC2)cc1 (stereo not drawn),i,i,i,i,i
CCOc1ccccc1C(=O)N[C@H](C(=O)OCC(=O)Nc1nnc(-c2ccccc2)o1)C(C)C,i,i,i,i,i
COc1ccc(/C=C/c2cc(OC)c(OC)cc2CC[N+](C)(C)C)cc1,i[9.04 µM],nt,i[9.04 µM],nt,nt
COc1ccc(-c2nc3scc(CCNS(=O)(=O)c4ccc(Oc5ccccc5)cc4)n3n2)cc1,i,nt,?,nt,nt
O=C(COC(=O)CC(c1ccccc1)c1ccccc1)NCc1ccc(Cl)cc1,i,i,i,-71,i
C=CCC[C@@H](Cc1ccc(F)cc1)C(=O)OC[C@H](C)NC(=O)[C@H](CC=C)CC(=O)N(CCO)Cc1ccccc1,18µM,i,?,?,i
COC(=O)c1ccc(NC(=S)NC2CC3CCC2C3)cc1 (stereo not drawn),18µM,?,21µM,i,?
Cc1cc(SCC(=O)c2cccs2)n2nc(C)c(-c3ccccc3)c2n1,?,?,?,i,i
CS(=O)(=O)c1ccc(/C=C2\C=Cc3ccccc32)cc1,?,nt,20µM,nt,nt
O=C(O)c1cnn(-c2ccccc2)c1-n1cccc1,i,i,i,i,i
COc1cc(-n2ccnc2SC)c(Cl)cc1Cl,?,i,18.4µM,i,i
O=C(Cn1cc(S(=O)(=O)N2CCCC2)c(S(=O)(=O)N2CCCC2)c1)Nc1cccc(F)c1,i,nt,i,nt,nt
O=C(Nc1nnc(Cc2ccccc2)s1)c1ccccc1,i,i,i,i,i
O=C(NNC1=Nc2cc([N+](=O)[O-])ccc2OC1)c1ccccc1Cl,?,i,?,i,i
C=C1C(=O)OC2C[C@@]3(C)CCCC(=C)[C@@H]3CC12 (stereo partly drawn),26.6µM,nt,23.7µM,nt,nt
COc1ccc(NC(=O)Cn2nnc(-c3ccccc3)c2COc2ccc(C(C)=O)cc2)cn1,i,i,?,i,i
CCCCn1c(=N)n(CC(O)COc2cccc(C)c2)c2ccccc21 (stereo not drawn),11.6µM,?,13µM,-94.3,?
O=[N+]([O-])c1ccc2nc[nH]c2c1,i,i,i,i,i
CCC(C(=O)Nc1ccc(C)c(Cl)c1)n1c(=O)c(-c2ccccc2NC(C)=O)nc2ccccc21 (stereo not drawn),21µM,nt,13µM,nt,nt
COc1ccc(NC(=S)N2CCC(C(=O)c3ccc(C)cc3)CC2)cc1,?,i,8.2µM,i,i
Cc1cccc(-n2nnc(-c3nc(-c4cccs4)no3)c2N)c1C,i,nt,i,nt,nt
CN(C)CCC1c2ccc(Cl)cc2CCc2cccnc21 (stereo not drawn) (tested in a mixture with another compound),i,i,?,-75,i
COc1ccc(C2C3=C(CC(C)(C)CC3=O)Oc3ncn(Cc4ccco4)c(=N)c32)cc1 (stereo not drawn),i,?,i,-60,i[9.24 µM]
O=C(CNC(=O)c1ccco1)N/N=C/c1cc(Br)ccc1O,2.9µM,26µM,5.8µM,i,?
Cc1nn(-c2ccccc2)c(N2CCCC2)c1/C=N/Nc1ccc(S(=O)(=O)Nc2ccccc2)cc1[N+](=O)[O-],5.8µM,i,7.3µM,i,i

# From PubChem BioAssay
